# Experimental data reported in PubChem BioAssay (EPA / NIEHS).
# Results filed as inconclusive are left out. Activity calls are given as the source filed them. How the source made its calls, unless noted: active means hit-call score of the fitted dose curve at least 0.9, where 1 is the maximum; inactive means score below 0.9.
# Assays:
# [1] = ATG_TCF_b_cat_CIS: Attagene CIS-FACTORIAL HepG2 Assay for human T-Cell-Factor with beta-catenin (TCF/b-cat) (AID 2282965); conditions: HepG2 TCF/beta-catenin cis-reporter transcription, actives raise or lower the signal
# In short: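 Endogenous TCF/LEF activity read as reporter transcript level via RT-PCR and capillary electrophoresis fluorescence in transfected HepG2, 24 h exposure; gain or loss of signal fitted against DMSO controls.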
# [2] = ATG_TAL_CIS: Attagene CIS-FACTORIAL HepG2 Assay for human TAL Basal Promoter (AID 2282966); conditions: HepG2 Attagene cis-factorial TAL promoter reporter; actives raise or lower the signal;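 further: background control endpoint measuring basal TAL promoter reporter mRNA not a specific factor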
# In short: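 Fluorescence of labelled reporter cDNA fragments, resolved by capillary electrophoresis, gave the readout. Human HepG2 liver cells carried transiently transfected cis-element reporter units and were treated for 24 hours; activity was fitted bidirectionally against DMSO.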
# [3] = ATG_TGFb_CIS: Attagene CIS-FACTORIAL HepG2 Assay for human Transforming Growth Factor (TGF) (AID 2282967); conditions: HepG2 Attagene CIS TGFb reporter, mRNA transcription; actives raise or lower the signal
# In short: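 Cells were dosed for 24 hours, after which total RNA was reverse-transcribed and reporter sequences amplified, labeled and sized by capillary electrophoresis. Activity was fitted in both directions against DMSO.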
# [4] = ATG_VDRE_CIS: Attagene CIS-FACTORIAL HepG2 Assay for human Vitamin D Receptor Element (VDRE) (AID 2282968); conditions: HepG2 VDRE cis-reporter transcription, actives raise or lower the signal
# In short: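 Reporter mRNA induction, quantified by capillary electrophoresis of fluorescently labelled RT-PCR products, was read 24 h after dosing HepG2 cells carrying transiently transfected cis-regulated reporter units; gain or loss relative to DMSO.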
# [5] = molecular target: Steroid hormone receptor ERR1 (Homo sapiens) (UniProt P11474); assay: ATG_ERRa_TRANS: Attagene TRANS-FACTORIAL HepG2 Assay for human Estrogen-Related Receptor alpha (ERRa) (AID 2282971; active means hit-call score of the fitted dose curve at least 0.9, where 1 is the maximum); conditions: HepG2 Attagene TRANS reporter, ERRa transactivation
# In short: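 Reporter transcript induction was quantified by RT-PCR and capillary electrophoresis of FAM-labelled, HpaI-cut products after 24 h treatment of HepG2 cells carrying transiently transfected GAL4-UAS reporter units and an exogenous ERRa-Gal4 fusion; activity scored as increase over DMSO.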
# [6] = molecular target: X-box-binding protein 1 (Homo sapiens) (UniProt P17861); assay: ATG_Xbp1_CIS: Attagene CIS-FACTORIAL HepG2 Assay for human X-box Binding Protein 1 (XBP1) (AID 2282972); conditions: HepG2 XBP1 cis-element reporter, Attagene multiplex; actives raise or lower the signal
# In short: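 After a 24-hour chemical exposure of HepG2 cells carrying cis-regulated reporters, reporter mRNA levels are assessed. Quantification uses RT-PCR, 6-FAM labelling and capillary electrophoresis. Gain- or loss-of-signal is fitted against DMSO.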
# [7] = ATG_GAL4_TRANS: Attagene TRANS-FACTORIAL HepG2 Assay for GAL4 (Internal Marker) (AID 2282976; active means hit-call score of the fitted dose curve at least 0.9, where 1 is the maximum); conditions: HepG2 Attagene TRANS GAL4 internal marker reporter
# In short: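 First, HepG2 cells were transfected with reporter units under GAL4-UAS control. Next, they were treated with chemical for 24 h. Finally, RNA was reverse-transcribed, PCR-amplified, FAM-labelled and resolved by capillary electrophoresis, with induction scored against DMSO.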
# [8] = molecular target: Estrogen-related receptor gamma (Homo sapiens) (UniProt P62508); assay: ATG_ERRg_TRANS: Attagene TRANS-FACTORIAL HepG2 Assay for human Estrogen-Related Receptor gamma (ERRg) (AID 2282977; active means hit-call score of the fitted dose curve at least 0.9, where 1 is the maximum;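 further: hits increase reporter signal over DMSO so potencies reflect activators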); conditions: HepG2 Attagene TRANS reporter, ERRg transactivation
# In short: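 Transfect HepG2 with multiple GAL4-UAS reporter transcription units; dose chemicals 24 h; isolate RNA, reverse-transcribe with oligo(dT), PCR-amplify, label with 6-FAM, digest with HpaI; size fragments by capillary electrophoresis. DMSO serves as negative control.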
# [9] = molecular target: Oxysterols receptor LXR-beta (Homo sapiens) (UniProt P55055); assay: ATG_LXRb_TRANS: Attagene TRANS-FACTORIAL HepG2 Assay for human Liver X Receptor beta (LXRb) (AID 2282981; active means hit-call score of the fitted dose curve at least 0.9, where 1 is the maximum); conditions: HepG2 Attagene TRANS GAL4-LXRb reporter, mRNA
# In short: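 Transient transfection HepG2 (multiplexed RTUs, GAL4-UAS); NR-Gal4 chimera; 24 h exposure; RNA → RT-PCR → 6-FAM primer extension → HpaI → CE; increase vs DMSO.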
# [10] = molecular target: Hepatocyte nuclear factor 4-alpha (Homo sapiens) (UniProt P41235); assay: ATG_HNF4a_TRANS: Attagene TRANS-FACTORIAL HepG2 Assay for human Hepatocyte Nuclear Factor 4 alpha (HNF4a) (AID 2282982; active means hit-call score of the fitted dose curve at least 0.9, where 1 is the maximum); conditions: HepG2 HNF4a transactivation reporter, mRNA readout
# In short: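 Readout is fluorescent reporter-transcript fragments resolved by capillary electrophoresis after RT-PCR from HepG2 cells dosed for 24 h. Cells carried transfected GAL4-UAS reporter constructs measuring exogenous NR-GAL4 chimera activity; DMSO served as baseline.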
# [11] = ATG_M_06_TRANS: Attagene TRANS-FACTORIAL HepG2 Assay for M06 Transcription Factor (Internal Marker) (AID 2282983; active means hit-call score of the fitted dose curve at least 0.9, where 1 is the maximum); conditions: HepG2 Attagene TRANS M06 internal marker reporter
# In short: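 Transfect HepG2 with MRTUs → dose compounds 24 h → isolate RNA, oligo(dT) RT → PCR with reporter primers → 6-FAM primer extension → HpaI digest → CE fragment analysis. Positive direction vs DMSO.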
# [12] = molecular target: Nuclear receptor subfamily 4 group A member 2 (Homo sapiens) (UniProt P43354); assay: ATG_NURR1_TRANS: Attagene TRANS-FACTORIAL HepG2 Assay for human Nuclear Receptor Related Protein 1 (NURR1) (AID 2282985; active means hit-call score of the fitted dose curve at least 0.9, where 1 is the maximum); conditions: HepG2 Attagene TRANS reporter, mRNA readout
# In short: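 Transient transfection of HepG2, human liver cells, with multiple GAL4-UAS reporter transcription units. Cells dosed 24 h, RNA isolated, reverse-transcribed, PCR-amplified, FAM-labelled, HpaI-digested, sized by capillary electrophoresis. DMSO served as negative control.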
# [13] = molecular target: Transcriptional activator Myb (Homo sapiens) (UniProt P10242); assay: ATG_Myb_CIS: Attagene CIS-FACTORIAL HepG2 Assay for human Myeloblastosis (Myb) Proto-Oncogene Transcription Factor (AID 2282986); conditions: HepG2 Attagene CIS-FACTORIAL Myb reporter transcription; actives raise or lower the signal
# In short: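 HepG2 cells were transiently transfected with cis-regulated multiple reporter transcription units reflecting endogenous Myb activity, then exposed to compound for 24 hours. Reporter mRNA was measured by RT-PCR with capillary electrophoresis; bidirectional fitting versus DMSO baseline.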
# [14] = ATG_M_19_TRANS: Attagene TRANS-FACTORIAL HepG2 Assay for M19 Transcription Factor (Internal Marker) (AID 2282974; active means hit-call score of the fitted dose curve at least 0.9, where 1 is the maximum); conditions: HepG2 Attagene TRANS-FACTORIAL M19 internal marker reporter
# In short: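 HepG2 cells transiently transfected with multiple GAL4-UAS reporter transcription units were exposed to chemicals for 24 h. Reporter mRNA was read by RT-PCR, 6-FAM primer extension, HpaI digestion and capillary electrophoresis; gain of signal fitted relative to DMSO.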
# [15] = molecular target: Glucocorticoid receptor (Homo sapiens) (UniProt P04150); assay: ATG_GR_TRANS: Attagene TRANS-FACTORIAL HepG2 Assay for human Glucocorticoid Receptor (GR) (AID 2282978; active means hit-call score of the fitted dose curve at least 0.9, where 1 is the maximum;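 further: activators score as hits since higher reporter transcript over DMSO is fitted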); conditions: HepG2 Attagene TRANS GR reporter, mRNA transcription
# In short: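 HepG2 cells transiently transfected with multiplexed reporter units in which chimeric NR-GAL4 proteins drive GAL4-UAS reporters; 24 h compound exposure. Reporter mRNA measured by RT-PCR, 6-FAM labelling, HpaI digestion and capillary electrophoresis; gain-of-signal fitted versus DMSO.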
# [16] = molecular target: Estrogen receptor (Homo sapiens) (UniProt P03372); assay: ATG_ERa_TRANS: Attagene TRANS-FACTORIAL HepG2 Assay for human Estrogen Receptor alpha (ERa) (AID 2282970; active means hit-call score of the fitted dose curve at least 0.9, where 1 is the maximum); conditions: HepG2 Attagene TRANS ERa GAL4 reporter, mRNA
# In short: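 Human liver HepG2, transient transfection of multiple GAL4-UAS reporter units; TRANS format (exogenous NR-Gal4 chimera). 24 h dosing. Readout: reporter mRNA, RT-PCR, 6-FAM primer extension, HpaI digest, capillary electrophoresis. Positive direction vs DMSO.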
# [17] = molecular target: Bile acid receptor (Homo sapiens) (UniProt Q96RI1); assay: ATG_FXR_TRANS: Attagene TRANS-FACTORIAL HepG2 Assay for Farnesoid X Receptor (FXR) (AID 2282979; active means hit-call score of the fitted dose curve at least 0.9, where 1 is the maximum;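 further: hits raise reporter mRNA above DMSO so AC50 marks FXR activation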); conditions: HepG2 Attagene TRANS FXR-GAL4 reporter transcription
# In short: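 Transient transfection of HepG2 with multiplexed GAL4-UAS reporter units; exogenous FXR-GAL4 chimera. Dose 24 h → TriZol RNA → oligo(dT) RT → PCR, 6-FAM primer extension, HpaI cut → CE. Gain vs DMSO.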
# [18] = molecular target: Oxysterols receptor LXR-alpha (Homo sapiens) (UniProt Q13133); assay: ATG_LXRa_TRANS: Attagene TRANS-FACTORIAL HepG2 Assay for human Liver X Receptor alpha (LXRa) (AID 2282980; active means hit-call score of the fitted dose curve at least 0.9, where 1 is the maximum); conditions: HepG2 Attagene TRANS reporter, LXRa transactivation
# In short: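 Transfect HepG2 with GAL4-UAS multiplex reporter constructs (TRANS format, chimeric receptor-GAL4); treat 24 h; extract RNA, reverse-transcribe, PCR-amplify, FAM-label, HpaI-digest; resolve fragments by capillary electrophoresis. Upward response vs DMSO.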
# [19] = ATG_M_32_TRANS: Attagene TRANS-FACTORIAL HepG2 Assay for M32 Transcription Factor (Internal Marker) (AID 2282984; active means hit-call score of the fitted dose curve at least 0.9, where 1 is the maximum;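 further: transcript level of a background control reporter unit measured by RT-PCR and capillary electrophoresis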); conditions: HepG2 Attagene TRANS M32 internal marker reporter
# In short: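 Measures reporter mRNA induction in human HepG2 liver cells after 24 h chemical treatment. Transcripts from transiently transfected GAL4-UAS reporter units are amplified, fluorescently labelled and sized by capillary electrophoresis; gain of signal relative to DMSO.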
# Sequence of Hepatocyte nuclear factor 4-alpha (Homo sapiens) (P41235 whole entry, looked up, the tested form may be a part): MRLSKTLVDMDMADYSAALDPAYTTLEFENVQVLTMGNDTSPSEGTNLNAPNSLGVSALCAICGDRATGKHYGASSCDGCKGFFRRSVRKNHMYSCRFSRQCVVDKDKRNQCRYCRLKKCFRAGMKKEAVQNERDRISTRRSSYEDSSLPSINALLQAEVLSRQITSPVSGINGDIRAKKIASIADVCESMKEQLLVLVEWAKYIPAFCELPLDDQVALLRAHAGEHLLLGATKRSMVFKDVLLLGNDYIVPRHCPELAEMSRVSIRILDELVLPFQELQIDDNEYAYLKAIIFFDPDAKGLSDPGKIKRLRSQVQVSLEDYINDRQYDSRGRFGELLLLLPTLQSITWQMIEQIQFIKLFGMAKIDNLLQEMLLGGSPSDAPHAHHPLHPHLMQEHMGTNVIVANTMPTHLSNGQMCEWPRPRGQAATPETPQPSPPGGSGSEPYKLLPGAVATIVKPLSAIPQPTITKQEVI
# Sequence of Bile acid receptor (Homo sapiens) (Q96RI1 whole entry, looked up, the tested form may be a part): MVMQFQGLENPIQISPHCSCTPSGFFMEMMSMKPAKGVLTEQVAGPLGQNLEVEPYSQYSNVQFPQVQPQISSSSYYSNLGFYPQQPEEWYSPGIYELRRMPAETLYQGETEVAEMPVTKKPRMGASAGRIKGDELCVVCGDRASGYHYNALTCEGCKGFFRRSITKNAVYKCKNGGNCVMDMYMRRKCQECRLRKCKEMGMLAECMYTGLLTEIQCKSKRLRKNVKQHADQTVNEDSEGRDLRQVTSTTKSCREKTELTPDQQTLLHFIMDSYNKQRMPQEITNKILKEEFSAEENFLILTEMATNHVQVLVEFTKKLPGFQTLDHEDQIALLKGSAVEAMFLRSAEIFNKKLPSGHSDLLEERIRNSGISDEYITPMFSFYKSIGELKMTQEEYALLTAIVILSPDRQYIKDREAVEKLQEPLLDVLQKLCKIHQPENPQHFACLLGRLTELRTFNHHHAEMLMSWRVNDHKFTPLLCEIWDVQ
# Sequence of X-box-binding protein 1 (Homo sapiens) (P17861 whole entry, looked up): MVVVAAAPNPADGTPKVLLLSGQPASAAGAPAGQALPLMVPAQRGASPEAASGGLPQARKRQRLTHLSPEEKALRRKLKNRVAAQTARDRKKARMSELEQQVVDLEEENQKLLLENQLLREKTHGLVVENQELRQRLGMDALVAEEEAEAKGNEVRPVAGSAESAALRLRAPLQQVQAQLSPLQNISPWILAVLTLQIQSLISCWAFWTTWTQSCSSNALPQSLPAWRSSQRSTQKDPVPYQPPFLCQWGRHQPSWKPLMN
# Sequence of Oxysterols receptor LXR-beta (Homo sapiens) (P55055 whole entry, looked up, the tested form may be a part): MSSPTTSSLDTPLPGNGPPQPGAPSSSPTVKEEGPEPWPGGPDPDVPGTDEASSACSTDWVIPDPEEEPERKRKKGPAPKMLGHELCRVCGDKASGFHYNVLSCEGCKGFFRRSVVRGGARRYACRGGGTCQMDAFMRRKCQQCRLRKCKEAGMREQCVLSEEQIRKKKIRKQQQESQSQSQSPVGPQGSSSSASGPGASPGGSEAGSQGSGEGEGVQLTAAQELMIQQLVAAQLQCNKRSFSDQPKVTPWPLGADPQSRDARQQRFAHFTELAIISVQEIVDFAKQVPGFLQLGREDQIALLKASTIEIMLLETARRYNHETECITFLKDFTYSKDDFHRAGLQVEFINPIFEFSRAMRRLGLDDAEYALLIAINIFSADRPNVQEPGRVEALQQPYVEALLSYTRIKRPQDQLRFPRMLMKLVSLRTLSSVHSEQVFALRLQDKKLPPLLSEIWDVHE
# Sequence of Oxysterols receptor LXR-alpha (Homo sapiens) (Q13133 whole entry, looked up, the tested form may be a part): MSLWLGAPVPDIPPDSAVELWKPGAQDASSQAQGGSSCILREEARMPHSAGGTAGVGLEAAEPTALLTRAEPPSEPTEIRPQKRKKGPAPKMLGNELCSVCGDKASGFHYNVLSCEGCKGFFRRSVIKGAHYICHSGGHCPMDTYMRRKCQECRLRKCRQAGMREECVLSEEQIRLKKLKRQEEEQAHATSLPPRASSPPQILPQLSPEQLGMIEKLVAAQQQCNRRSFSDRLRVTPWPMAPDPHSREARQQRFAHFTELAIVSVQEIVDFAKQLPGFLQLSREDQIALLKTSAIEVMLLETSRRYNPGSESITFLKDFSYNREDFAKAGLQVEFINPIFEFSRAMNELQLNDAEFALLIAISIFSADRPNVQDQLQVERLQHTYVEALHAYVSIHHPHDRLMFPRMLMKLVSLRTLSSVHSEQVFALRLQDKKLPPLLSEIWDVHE
# Sequence of Estrogen receptor (Homo sapiens) (P03372 whole entry, looked up, the tested form may be a part): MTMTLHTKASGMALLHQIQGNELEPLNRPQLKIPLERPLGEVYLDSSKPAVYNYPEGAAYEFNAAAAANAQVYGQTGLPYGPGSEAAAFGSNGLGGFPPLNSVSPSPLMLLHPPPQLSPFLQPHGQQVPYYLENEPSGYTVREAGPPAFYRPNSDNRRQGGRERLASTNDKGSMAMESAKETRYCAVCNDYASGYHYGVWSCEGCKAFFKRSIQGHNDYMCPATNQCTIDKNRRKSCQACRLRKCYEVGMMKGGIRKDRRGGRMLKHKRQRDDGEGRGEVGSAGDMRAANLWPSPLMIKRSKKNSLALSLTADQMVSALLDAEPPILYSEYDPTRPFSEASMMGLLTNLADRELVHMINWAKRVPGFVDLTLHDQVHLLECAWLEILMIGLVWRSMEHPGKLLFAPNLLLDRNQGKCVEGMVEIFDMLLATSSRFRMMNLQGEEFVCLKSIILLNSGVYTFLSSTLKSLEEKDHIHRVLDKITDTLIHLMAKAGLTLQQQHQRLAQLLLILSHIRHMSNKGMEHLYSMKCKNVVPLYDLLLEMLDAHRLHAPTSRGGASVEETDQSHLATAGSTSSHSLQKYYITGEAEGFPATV
# Sequence of Transcriptional activator Myb (Homo sapiens) (P10242 whole entry, looked up): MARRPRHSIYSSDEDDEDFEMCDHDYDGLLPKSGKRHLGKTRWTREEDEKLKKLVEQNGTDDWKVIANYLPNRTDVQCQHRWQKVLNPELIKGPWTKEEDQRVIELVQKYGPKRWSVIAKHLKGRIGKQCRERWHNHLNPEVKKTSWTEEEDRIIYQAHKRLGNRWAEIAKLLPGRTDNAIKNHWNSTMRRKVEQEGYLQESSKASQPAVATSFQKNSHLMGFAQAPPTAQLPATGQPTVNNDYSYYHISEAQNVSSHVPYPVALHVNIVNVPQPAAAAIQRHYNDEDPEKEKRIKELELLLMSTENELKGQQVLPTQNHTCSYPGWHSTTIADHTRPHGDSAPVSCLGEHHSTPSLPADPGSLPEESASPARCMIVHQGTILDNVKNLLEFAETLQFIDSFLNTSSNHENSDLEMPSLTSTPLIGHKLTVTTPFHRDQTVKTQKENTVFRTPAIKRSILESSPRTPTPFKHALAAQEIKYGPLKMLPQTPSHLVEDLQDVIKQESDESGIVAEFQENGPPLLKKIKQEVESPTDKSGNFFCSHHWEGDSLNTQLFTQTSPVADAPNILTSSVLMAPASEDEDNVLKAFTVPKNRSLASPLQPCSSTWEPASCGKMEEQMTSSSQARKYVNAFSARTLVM
# Sequence of Glucocorticoid receptor (Homo sapiens) (P04150 whole entry, looked up, the tested form may be a part): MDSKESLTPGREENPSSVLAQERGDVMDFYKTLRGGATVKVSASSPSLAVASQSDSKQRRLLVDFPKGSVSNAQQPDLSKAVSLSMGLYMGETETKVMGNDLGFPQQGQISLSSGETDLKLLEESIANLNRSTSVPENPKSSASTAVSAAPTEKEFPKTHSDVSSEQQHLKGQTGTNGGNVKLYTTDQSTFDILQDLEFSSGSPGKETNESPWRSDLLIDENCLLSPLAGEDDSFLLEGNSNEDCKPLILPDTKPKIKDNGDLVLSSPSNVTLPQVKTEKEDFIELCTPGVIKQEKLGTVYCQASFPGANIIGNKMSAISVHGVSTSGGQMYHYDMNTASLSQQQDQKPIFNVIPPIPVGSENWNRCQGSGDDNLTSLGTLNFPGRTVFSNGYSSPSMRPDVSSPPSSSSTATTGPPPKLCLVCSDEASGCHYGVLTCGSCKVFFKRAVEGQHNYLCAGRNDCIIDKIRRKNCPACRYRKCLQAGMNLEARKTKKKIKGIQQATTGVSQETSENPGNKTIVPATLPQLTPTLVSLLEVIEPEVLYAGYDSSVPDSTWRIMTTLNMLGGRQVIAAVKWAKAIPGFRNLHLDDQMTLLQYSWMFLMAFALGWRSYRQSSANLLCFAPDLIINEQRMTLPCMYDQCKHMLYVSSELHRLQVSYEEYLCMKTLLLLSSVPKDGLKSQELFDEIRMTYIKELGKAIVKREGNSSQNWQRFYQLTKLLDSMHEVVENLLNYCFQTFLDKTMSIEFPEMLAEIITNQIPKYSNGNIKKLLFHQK
# Sequence of Nuclear receptor subfamily 4 group A member 2 (Homo sapiens) (P43354 whole entry, looked up, the tested form may be a part): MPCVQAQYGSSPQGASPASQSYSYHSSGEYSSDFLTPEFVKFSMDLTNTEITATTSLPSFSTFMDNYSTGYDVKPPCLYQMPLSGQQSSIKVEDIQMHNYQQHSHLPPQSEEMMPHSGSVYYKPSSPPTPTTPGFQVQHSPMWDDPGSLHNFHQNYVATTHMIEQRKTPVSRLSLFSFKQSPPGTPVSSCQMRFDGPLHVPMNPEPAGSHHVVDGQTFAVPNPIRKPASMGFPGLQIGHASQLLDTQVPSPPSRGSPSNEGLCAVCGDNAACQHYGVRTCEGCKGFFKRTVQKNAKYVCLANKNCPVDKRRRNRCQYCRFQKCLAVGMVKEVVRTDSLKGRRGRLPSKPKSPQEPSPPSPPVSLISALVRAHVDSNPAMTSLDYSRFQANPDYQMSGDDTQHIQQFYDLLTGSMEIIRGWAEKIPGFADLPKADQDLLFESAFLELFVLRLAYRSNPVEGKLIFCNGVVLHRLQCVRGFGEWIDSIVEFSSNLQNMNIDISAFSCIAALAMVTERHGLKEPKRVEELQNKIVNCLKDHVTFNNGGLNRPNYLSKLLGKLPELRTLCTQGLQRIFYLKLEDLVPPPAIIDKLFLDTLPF
structure (smiles),measurement,setting,value
C=CC(=O)OCC(CO)(COC(=O)C=C)COC(=O)C=C,AC50,[1],5.46 µM (active)
same,outcome,[2],inactive
same,AC50,[3],54.2 µM (active)
same,AC50,[4],0.708 µM (active)
same,outcome,[5],inactive
same,outcome,[6],inactive
same,outcome,[7],inactive
same,outcome,[8],inactive
same,outcome,[9],inactive
same,outcome,[10],inactive
same,outcome,[11],inactive
same,outcome,[12],inactive
same,AC50,[13],180 µM (active)
CCOC(=O)C(=O)OCC,outcome,[1],inactive
same,outcome,[2],inactive
same,outcome,[3],inactive
same,outcome,[4],inactive
same,outcome,[5],inactive
same,outcome,[6],inactive
same,outcome,[14],inactive
same,outcome,[7],inactive
same,outcome,[15],inactive
same,outcome,[10],inactive
same,outcome,[13],inactive
CN1CCc2cccc3c2[C@H]1Cc1ccc(O)c(O)c1-3,outcome,[1],inactive
same,AC50,[2],8.44 µM (active)
same,outcome,[3],inactive
same,outcome,[4],inactive
same,outcome,[16],inactive
same,outcome,[6],inactive
same,outcome,[8],inactive
same,outcome,[15],inactive
same,outcome,[17],inactive
same,outcome,[18],inactive
same,outcome,[9],inactive
same,outcome,[10],inactive
same,outcome,[11],inactive
same,outcome,[13],inactive
CCCCCCCCSCc1cc(C)c(O)c(CSCCCCCCCC)c1,outcome,[1],inactive
same,outcome,[2],inactive
same,outcome,[3],inactive
same,outcome,[4],inactive
same,outcome,[16],inactive
same,outcome,[6],inactive
same,outcome,[7],inactive
same,outcome,[17],inactive
same,outcome,[9],inactive
same,outcome,[10],inactive
same,outcome,[11],inactive
same,outcome,[19],inactive
same,outcome,[12],inactive
same,outcome,[13],inactive
c1ccc2scnc2c1,outcome,[1],inactive
same,outcome,[2],inactive
same,outcome,[3],inactive
same,outcome,[4],inactive
same,outcome,[16],inactive
same,outcome,[6],inactive
same,outcome,[7],inactive
same,outcome,[9],inactive
same,outcome,[11],inactive
same,outcome,[13],inactive
CC1=CC[C@@H](C(C)(C)O)CC1,outcome,[1],inactive
same,outcome,[2],inactive
same,outcome,[3],inactive
same,outcome,[4],inactive
same,outcome,[16],inactive
same,outcome,[6],inactive
same,outcome,[18],inactive
same,outcome,[9],inactive
same,outcome,[10],inactive
same,outcome,[11],inactive
same,outcome,[13],inactive
CCCCC/C=C\C=C\C(=O)OCC,outcome,[1],inactive
same,outcome,[2],inactive
same,AC50,[3],74.2 µM (active)
same,outcome,[4],inactive
same,outcome,[16],inactive
same,AC50,[6],61.1 µM (active)
same,outcome,[10],inactive
same,outcome,[11],inactive
same,outcome,[19],inactive
same,AC50,[13],103 µM (active)
O=C(O)c1ccco1,outcome,[1],inactive
same,outcome,[2],inactive
same,outcome,[3],inactive
same,outcome,[4],inactive
same,outcome,[16],inactive
same,outcome,[6],inactive
same,outcome,[14],inactive
same,outcome,[19],inactive
same,outcome,[13],inactive
CCCCCCCCCOS(=O)(=O)O,outcome,[1],inactive
same,outcome,[2],inactive
same,outcome,[3],inactive
same,outcome,[4],inactive
same,AC50,[16],20.1 µM (active)
same,outcome,[6],inactive
same,outcome,[10],inactive
same,outcome,[11],inactive
same,outcome,[13],inactive
Cc1ccc(C(C)(C)O)cc1,outcome,[1],inactive
same,outcome,[2],inactive
same,outcome,[3],inactive
same,outcome,[4],inactive
same,outcome,[16],inactive
same,outcome,[6],inactive
same,outcome,[15],inactive
same,outcome,[18],inactive
same,outcome,[11],inactive
same,outcome,[13],inactive
CCCCCCOC(C)=O,outcome,[1],inactive
same,outcome,[2],inactive
same,outcome,[3],inactive
same,outcome,[4],inactive
same,outcome,[16],inactive
same,outcome,[6],inactive
same,outcome,[7],inactive
same,outcome,[15],inactive
same,outcome,[17],inactive
same,outcome,[18],inactive
same,outcome,[9],inactive
same,outcome,[10],inactive
same,outcome,[11],inactive
same,outcome,[19],inactive
same,outcome,[12],inactive
same,outcome,[13],inactive
